Results taken from PubChem BioAssay AID488969 (Vanderbilt High Throughput Screening Facility, 2010).
Over roughly 110,000 compounds, “z-score” has its median near -0.1; the highest 2% begin near 2. The full list was thinned out, with the highest values kept by preference. Calls of active or inactive are those of the source.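 Rule for the calls: active = z-score in the third read window above 3 or below -3; inactive = the rest.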

Biological target: Metabotropic glutamate receptor 8 (Rattus norvegicus) (UniProt P70579)
Sequence (P70579 whole entry, looked up): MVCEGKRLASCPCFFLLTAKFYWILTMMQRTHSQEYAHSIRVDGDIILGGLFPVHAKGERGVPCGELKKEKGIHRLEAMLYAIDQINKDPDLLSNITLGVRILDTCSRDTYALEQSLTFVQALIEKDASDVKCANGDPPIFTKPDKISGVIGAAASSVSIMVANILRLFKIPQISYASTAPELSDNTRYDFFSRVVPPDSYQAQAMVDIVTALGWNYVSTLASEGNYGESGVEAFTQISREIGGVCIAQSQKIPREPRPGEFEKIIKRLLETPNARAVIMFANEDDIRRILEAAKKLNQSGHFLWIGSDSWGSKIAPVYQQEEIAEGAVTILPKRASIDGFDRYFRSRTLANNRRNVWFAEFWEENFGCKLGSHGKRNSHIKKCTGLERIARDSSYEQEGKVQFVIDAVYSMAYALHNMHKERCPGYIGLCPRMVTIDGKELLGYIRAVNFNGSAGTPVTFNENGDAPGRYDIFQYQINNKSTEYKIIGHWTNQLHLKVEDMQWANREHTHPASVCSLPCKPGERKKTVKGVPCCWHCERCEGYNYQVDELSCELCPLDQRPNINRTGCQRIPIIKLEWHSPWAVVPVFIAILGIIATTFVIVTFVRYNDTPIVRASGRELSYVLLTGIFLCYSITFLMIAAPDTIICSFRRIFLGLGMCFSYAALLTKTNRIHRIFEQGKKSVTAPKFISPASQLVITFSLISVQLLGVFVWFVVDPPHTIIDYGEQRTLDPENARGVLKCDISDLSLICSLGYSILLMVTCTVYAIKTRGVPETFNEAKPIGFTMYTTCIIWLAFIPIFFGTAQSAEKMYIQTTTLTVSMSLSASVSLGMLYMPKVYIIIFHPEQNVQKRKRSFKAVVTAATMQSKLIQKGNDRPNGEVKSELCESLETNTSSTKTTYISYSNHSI
Test: mGluR8 Gi/Go-coupled signaling modulation – cell-based, rat, thallium flux, HTS, primary screen (AID 488969)
Settings: HEK293 rat mGluR8, GIRK (G protein-gated inwardly rectifying potassium channel) thallium flux, FluoZin2; at 10 µM; stronger effect = higher value; submaximal glutamate (EC20) added with thallium

Going from `COc1ccc2cc(C(c3nnnn3C3CCCCC3)N3CCCCCC3)c3nnnn3c2c1` (configuration not stated) to `O=c1[nH]c2ccccc2n1C1CCCCC1`, the z-score falls from -0.929 to -1.04.

Compared with `CCn1c(=O)c2ccccc2n2c(SCC(=O)N3CCc4ccccc4C3)nnc12`, `CCCn1c(SCC(=O)N2CCN(c3ccccc3)CC2)nc2ccccc2c1=O` is lower in z-score: 1.51 for the first, -0.496 for the second.

First: CCn1c(SCC(=O)NC(C)(C)C)nnc1-c1ccoc1C
Second: Cn1c(SCC(=O)NC(C)(C)C)nc(O)cc1=O
The z-score of the first is higher: 0.155 for the first, -0.0162 for the second.

Compared with `CCN(CC)S(=O)(=O)c1ccc(N2CCOCC2)c(NC(=O)Cc2ccccc2)c1`, `Cc1onc(-c2ccccc2)c1C(=O)Nc1ccc(N2CCOCC2)cc1` is higher in z-score: -0.339 for the first, -0.074 for the second.

Going from `O=C(CC1NCCNC1=O)OCc1ccccc1` (configuration not stated) to `O=C(CC1NCCNC1=O)OCCCc1ccccc1` (configuration not stated), the z-score rises from 0.419 to 1.22.

Going from `CCCOc1ccc(C(=O)NC(=S)Nc2nc(C)c(C(=O)N(C)C)s2)cc1` to `COc1ccc(NC(=O)/C(=C/c2ccc3c(c2)OCO3)NC(C)=O)cc1`, the z-score falls from 0.54 to -0.031.

First: CCOC(=O)C1CCCN(C(=O)c2cccs2)C1 (configuration not stated)
Second: CCOC(=O)C1CCCN(C(=O)c2cc(-c3ccc(C)cc3)on2)C1 (configuration not stated)
The z-score of the first is higher: -0.161 for the first, -0.235 for the second.

Compared with `CC(=O)CSc1nc(N)c(C#N)c(-c2cccs2)c1C#N`, `COC(=O)C1=C(C)OC(N)=C(C#N)C1c1ccccc1` (configuration not stated) is lower in z-score: -0.18 for the first, -0.92 for the second.

First: COc1ccc(/C=N/NC(=O)c2nc(-c3ccccc3)cc(-c3ccccc3)n2)cc1OC
Second: COc1cccc(/C=N/NC(=O)c2nc(-c3ccccc3)cc(-c3ccccc3)n2)c1
The z-score of the first is higher: 0.42 for the first, -0.286 for the second.

Going from `O=C1C2C3C=CC(CC3)C2C(=O)N1/N=C/c1ccccc1O` (configuration not stated) to `CC12CCC(C(=O)N(NC(=O)c3ccccc3Cl)C1=O)C2(C)C` (configuration not stated), the z-score rises from -0.187 to 0.00342.

Going from `CC12CCC(C(=O)N(c3ccccc3Cl)C1=O)C2(C)C` (configuration not stated) to `CC12CCC(C(=O)N(CC(O)CN3CCCCCC3)C1=O)C2(C)C` (configuration not stated), the z-score falls from 0.208 to 0.13.

Compared with `CCn1c(CNC(=O)c2cccc(C)c2)nnc1SCC(=O)NC1CCCCC1C` (configuration not stated), `Cc1ccc(NC(=O)CSc2nnc(CCNC(=O)OC(C)(C)C)o2)c(C)c1` is higher in z-score: 0.161 for the first, 2.11 for the second.

First: Cc1[nH]c2ccc(F)cc2c(=O)c1SC(F)(F)C(F)F
Second: Cc1ccc2c(c1)C(c1ccc(F)cc1)N(C(=O)C1CC1)CC(=O)N2 (configuration not stated)
The z-score of the first is lower: -1.3 for the first, 2.06 for the second.

First: CCCC(=O)N1CC(=O)Nc2ccc(F)cc2C1c1ccccc1 (configuration not stated)
Second: Cc1ccc2c(c1)C(c1ccccc1)N(C(=O)C(C)C)CC(=O)N2 (configuration not stated)
The z-score of the first is lower: -0.534 for the first, -0.0998 for the second.

Going from `Cn1nc(C(=O)NCc2ccccn2)c2ccccc2c1=O` to `Cn1cc(S(=O)(=O)CC(=O)Nc2ccc(Br)cc2)c2ccccc21`, the z-score rises from -0.406 to -0.0267.

Going from `COC(=O)CSc1nc(NC#N)nc(NC(C)C)n1` to `CC(C)c1nc(C#N)c(NCCCn2ccnc2)o1`, the z-score rises from -0.00648 to 0.481.

First: Cc1ccc2cc(C3CC(c4ccco4)=NN3S(=O)(=O)c3ccccc3)c(Cl)nc2c1 (configuration not stated)
Second: Cc1ccc(C)c2[nH]c(=O)c(C(c3nnnn3Cc3ccccc3)N3CCc4ccccc4C3)cc12 (configuration not stated)
The z-score of the first is higher: 0.136 for the first, -0.148 for the second.

Going from `O=C(Nc1cccnc1)C(Cc1ccccc1)n1cccc1` (configuration not stated) to `O=C(NC1CCCC1)C(Cc1ccccc1)n1cccc1` (configuration not stated), the z-score rises from 0.0231 to 0.182.

First: CCC(C(=O)Nc1nc(C)cs1)c1ccccc1 (configuration not stated)
Second: Cc1csc(NC(=O)CSCC(=O)Nc2ccccc2)n1
The z-score of the first is lower: -0.691 for the first, 0.462 for the second.

Going from `CCSc1nnc(NC(=O)CCc2ccccc2)s1` to `CCSc1nnc(NC(=O)[C@@H](NC(=O)c2ccccc2)C(C)C)s1`, the z-score rises from -0.278 to -0.168.

First: CCN(CC)C(=O)NC(c1ccc(C)c(F)c1)C(Cl)(Cl)Cl (configuration not stated)
Second: CCN(CC)C(=O)CSc1nnc(CCNC(=O)OC(C)(C)C)o1
The z-score of the first is lower: -0.501 for the first, 0.491 for the second.

Compared with `CCC1CCCCN1C(=O)C1CC(c2cc(Cl)c(OC)cc2OC)=NO1` (configuration not stated), `COc1ccc(CNC(=O)C2CCCN(c3nc4ccccc4o3)C2)c(OC)c1` (configuration not stated) is higher in z-score: -0.518 for the first, 0.18 for the second.

First: Cc1cc(=O)oc2cc(OCC(=O)Nc3nnc(CC(C)C)s3)ccc12
Second: Cc1ccc(C)c(NC(=O)CSc2nnc(CCNC(=O)OC(C)(C)C)o2)c1
The z-score of the first is lower: -0.0633 for the first, 0.761 for the second.

Going from `CCc1ccc2oc(-c3cc(N=Cc4cccc(OC)c4O)ccc3O)nc2c1` to `COc1cnc(-c2ccccn2)nc1Sc1ccc(Cl)cc1`, the z-score rises from -0.649 to -0.328.

First: Cc1cc2c(cc1C)C(c1ccccc1Br)CC(=O)N2 (configuration not stated)
Second: OCCCc1nc2n(n1)C(c1ccccc1Cl)C=C(c1cccs1)N2 (configuration not stated)
The z-score of the first is higher: 0.617 for the first, -1.48 for the second.

First: OCCCc1nc2n(n1)C(c1ccccc1)C=C(c1ccc(F)cc1)N2 (configuration not stated)
Second: OCCCc1nc2n(n1)C(c1ccccc1)C=C(c1ccccc1)N2 (configuration not stated)
The z-score of the first is lower: -1.33 for the first, -0.449 for the second.

Going from `Brc1ccc(C2=CC(c3cccs3)n3ncnc3N2)cc1` (configuration not stated) to `OCCCc1nc2n(n1)C(c1cccs1)C=C(c1ccccc1)N2` (configuration not stated), the z-score rises from -1.55 to 2.68.

Compared with `CC(=O)C1=C(c2ccccc2)OC(N)=C(C#N)C1c1ccc(O)cc1` (configuration not stated), `N#C/C(=C(/O)C(Cl)c1ccccc1)c1nc2ccccc2s1` (configuration not stated) is higher in z-score: -0.487 for the first, -0.476 for the second.

First: CC(C)(C)OC(=O)NCCc1nnc(SCC(N)=O)o1
Second: C=C(C)CSc1nnc(CCNC(=O)OC(C)(C)C)o1
The z-score of the first is lower: -0.0953 for the first, 2.19 for the second.

Compared with `Cc1ccc(NC(=O)CSc2nnc(CCCCCNC(=O)OC(C)(C)C)o2)c(C)c1`, `C=CCOc1ccc(CNn2c(C)n[nH]c2=S)cc1OC` is lower in z-score: 0.493 for the first, 0.17 for the second.

Compared with `COc1ccccc1-n1c(SCC(=O)N2CCc3ccccc32)nc2c(c1=O)SCC2`, `CCCn1c(=O)[nH]c2ccccc21` is higher in z-score: -0.558 for the first, -0.219 for the second.

For `CCOC(=O)C1CCCN(C(=O)c2cc(-c3ccccc3)on2)C1` (configuration not stated), the z-score was 3.22 (active).
In the case of `COc1ccc(/C=N/NC(=O)c2nc(-c3ccccc3)cc(-c3ccccc3)n2)cc1`, the z-score is reported as 8.06 (active).
`CC12CCC(C(=O)N(CSC(=S)N/N=C\c3ccccc3O)C1=O)C2(C)C` (configuration not stated) was tested, and the z-score was 5.76 (active).
With `CC12CCC(C(=O)N(CSC(=S)N/N=C\c3ccccc3Cl)C1=O)C2(C)C` (configuration not stated) the z-score was 16.2 (active).
In the case of `CCSc1nnc(NC(=O)C(Cc2ccccc2)n2cccc2)s1` (configuration not stated), the z-score is reported as 4.24 (active).
In the case of `Cc1csc(NC(=O)C(Cc2ccccc2)n2cccc2)n1` (configuration not stated), the z-score is reported as 5.2 (active).
With `O=C(Nc1ncc(Br)s1)C(Cc1ccccc1)n1cccc1` (configuration not stated) the z-score was 7 (active).
With `OCCCc1nc2n(n1)C(c1cccs1)C=C(c1ccc(Br)cc1)N2` (configuration not stated) the z-score was 5.08 (active).
In the case of `CC1=C(n2nnc3ccccc32)C(c2ccccc2)C(C#N)=C(N)O1` (configuration not stated), the z-score is reported as 3.38 (active).
`O=c1[nH]c2ccccc2n1CCC1CCCCC1` was tested, and the z-score was 5.05 (active).
